# Bioassay records: PubChem, National Center for Advancing Translational Sciences (NCATS)
# HEK293 cAMP ctrl: raises cAMP in parental HEK293 cells, TSHR agonist counter-screen. parental HEK293 CNG cAMP sensor, membrane potential fluorescence. Potency, µM (highest dose often 57.1 µM), for the others: at the top dose activation, most hits filed as activators. 2.5% of 73,000 active; further: % of control where 0% means no effect; nearly all actives have a fitted effect of over 55% in size
#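 Parental HEK 293 cells stably expressing a cAMP-gated CNG channel were loaded with membrane potential dye containing 100 uM RO 20-1724 for 60 min. Compound added for 30 min; depolarization read as fluorescence intensity at 590 nm.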
# Caspase-7 inhib: allosteric or competitive inhibitors of human caspase-7; P55210; recombinant caspase-7, Ac-DEVD-AFC fluorescence rate; Potency, µM (highest dose often 57.5 µM), without a hit: at the top dose activity change, negative = inhibition, hits mostly inhibitors; 0.02% of 75,000 active; AID 889; active means well fitted inhibition curve with a large enough effect in the main read-out, with a control signal flat, not every such curve was filed as active; inconclusive means small, poorly fitted or top-dose-only effect, or a change in a side signal; further: % of control where 0% means no effect
# TSHR ag: TSH receptor (human) agonism; P16473; HEK293-CNG-TSHR cells (CNG channel as cAMP sensor), membrane potential dye, cAMP; Potency, µM (top dose mostly 57.1 µM), for the others: top-dose activation, hits mostly activators; 0.48% of 73,000 active; AID 926; active means well fitted activation curve with a large enough effect in the main read-out, with a control signal flat, not every such curve was filed as active; inconclusive means small, poorly fitted or top-dose-only effect, or a change in a side signal; inactive means no such curve, though single readings can be large or run the other way; % of control where 0% means no effect;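 further: the control signal comes from parental cells without the receptor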
#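 HEK 293 cells stably expressing TSHR and a modified CNG channel, with CNG-only parental cells as counterscreen, were preloaded 60 min at room temperature with membrane potential dye containing 100 uM RO 20-1724. Compound exposure was 30 min, and depolarization was read as fluorescence at 590 nm.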
# Caspase-1 inhib: allosteric or competitive inhibitors of human caspase-1; P29466; Caspase-1 enzyme, Ac-WEHD-AFC fluorogenic rate; Potency, µM (series often up to 57.5 µM), for the others: top-dose activity change, negative = inhibition, most hits filed as inhibitors; 0.03% of 75,000 active;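 further: plate controls were vehicle for no effect and no substrate for full effect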
# * = called active by the depositor; ? = inconclusive; . = no result given; [ ] = another dose, or the depositor's remark. A selection: hits, their analogues and other compounds. The true share with any hit is near 2.6%. Unless noted, the call rests on the fitted dose curve; in most records, active means well fitted curve in the direction sought with a large enough effect; inconclusive means small, poorly fitted or top-dose-only effect, or another doubt; inactive means no such curve, though single readings can be large; an effect the other way counts as inactive or inconclusive. Potency means the concentration at half of the fitted maximal effect.
SMILES,HEK293 cAMP ctrl,Caspase-7 inhib,TSHR ag,Caspase-1 inhib
Cc1nc2ccccc2c2oc(C(=O)NCC3COc4ccccc4O3)cc12 (stereo not given),25µM*,-4%,?,1%
COC(=O)[C@@]1(Cc2ccc(OC)cc2)[C@H]2c3cc(C(=O)N4CCCC4)n(Cc4ccc(Cl)c(C(F)(F)F)c4)c3C[C@H]2CN1C(=O)c1ccccc1,?,-5%,?,-2%
CC(=O)N1C2(C=CC1(C)C(=O)NCCN1CCOCC1)CCCCC2 (stereo not given),4%,-4%,0%,1%
CCN1CCN(c2oc(COc3ccc(-c4ccccc4)cc3)nc2C#N)CC1,?,-4%,?,-1%
CCN(C(=O)c1c(-c2ccccc2)noc1C)c1ccccc1,8%,0%,10µM*,0%
CC(C)CC(NC(=O)OCC1c2ccccc2-c2ccccc21)C(=O)O (stereo not given),.,1%,.,2%
COCCn1nnnc1C(c1ccc(OC)cc1OC)N1CCN(c2ccccc2)CC1 (stereo not given),18%,-1%,8%,-1%
CCc1c(C)nc2cc(-c3ccc(OC)c(OC)c3)nn2c1N1CCCC1,?,0%,?,-2%
O=C(O)c1ccc(S(=O)(=O)c2ccc3c(c2)C(=O)N(Cc2ccco2)C3=O)cc1,17%,-4%,32µM*,1%
O=C(Nc1cn(-c2ccccc2)nc1-c1cccs1)c1ccco1,32µM*,-7%,?,-2%
CCCc1noc2c1/C(=N\O)CC(CC(C)SCC)C2 (stereo not given),16%,-3%,25µM*,0%
CCC1CCCCN1C(=O)CSc1nc2c([nH]c3ccccc32)c(=O)n1C (stereo not given),32µM*,-3%,?,1%
CCCn1c(-c2ccc(OC)cc2)nc2ccccc21,25µM*,1%,?,-3%
Brc1ccc(OCCOCCN2CCOCC2)cc1,19%,-1%,25µM*,-2%
COc1cccc(Nc2ncc3ncc(=O)n(Cc4cccs4)c3n2)c1,16µM*,?,?,.
CCCCO,10%,0%,1%,3%
c1ccc2c(c1)Cc1cc3ccccc3nc1-2,20µM*,-4%,?,-2%
CCOc1ccc2[nH]c(=O)c(C(c3nnnn3Cc3ccco3)N3CCCC(C)C3)cc2c1 (stereo not given),7.9µM*,-16%,?,-9%
CC(=O)N1CCN(c2ccc(Oc3nc(-c4ccccc4)nc4ccccc34)cc2)CC1,-1%,1%,25µM*,0%
CCN(c1nc(N)c(C(=O)N=C(N)N)nc1Cl)C(C)C,13%,-1%,.,1%
Cn1c(SCC(=O)c2ccc3c(c2)OCO3)nnc1C1COc2ccccc2O1 (stereo not given),26%,-3%,9%,-6%
O=C(O)[C@@H]1[C@@H](C(=O)Nc2ccccc2)[C@@H]2C=C[C@@H]1O2,-1%[11.4 µM],0%[11.5 µM],-1%[11.4 µM],0%[11.5 µM]
Cc1cc(C(=O)CSc2nnc(-c3cccc(F)c3)n2N)c(C)n1Cc1ccc2c(c1)OCO2,10µM*,0%,?,-4%
CCCCCCCCCCCC(CC1OC(=O)C1CCCCCC)OC(=O)C(CC(C)C)NC=O (stereo not given),.,1%,.,1%
CSc1nnc2c(n1)OC(c1ccc(C(=O)O)cc1)N(C(C)=O)c1ccccc1-2 (stereo not given),0%,?,-12%,.
SMILES,HEK293 cAMP ctrl,Caspase-7 inhib,TSHR ag,Caspase-1 inhib
Cc1ccc2c(c1)C(=O)[C@]1(O)CCN(c3ccccc3)C1=N2,13%,?,8%,.
Cc1cccc(-c2nnc(SCc3nc4ccccc4[nH]3)n2Cc2ccco2)c1,13µM*,-3%,?,-6%
COCc1[nH]nc2c1C(c1ccsc1)C(C#N)=C(N)O2 (stereo not given),4%,1%,7%,-1%
O=S(=O)(c1ccccc1)N1CCC2(CC1)CN(c1ccncc1)C2,3%,1%,5%,-2%
CCn1c(=O)n(CC(=O)NC2CCCC(C)C2C)c(=O)c2ccccc21 (stereo not given),25µM*,-1%,?,1%
Cc1cccc(-n2c(SCC(=O)NCc3ccco3)nc3ccccc3c2=O)c1,?,0%,?,-4%
Cc1ccc(Cn2nnc3c(=O)n(Cc4cc(C)ccc4C)cnc32)cc1,3.2µM*,-1%,?,-2%
Nc1nonc1-c1nc2ccccc2n1CC(=O)NC1CCCC1,6.3µM*,6%,?,0%
O=C(CN1C(=O)COc2ccccc21)N(Cc1cccnc1)Cc1ccccc1F,10µM*,2%,?,0%
